The supplement of paper PMC3334620
Whole data set: some 33,000 sequences, median “E-score (-0.5 to 0.5)” near -0.036, cut for the highest 2% near 0.37. Many of the other results were omitted from the sample, so the highest values are more common in it than they were.

Target: T1, Yer064c (UniProt P40041)
T1 sequence: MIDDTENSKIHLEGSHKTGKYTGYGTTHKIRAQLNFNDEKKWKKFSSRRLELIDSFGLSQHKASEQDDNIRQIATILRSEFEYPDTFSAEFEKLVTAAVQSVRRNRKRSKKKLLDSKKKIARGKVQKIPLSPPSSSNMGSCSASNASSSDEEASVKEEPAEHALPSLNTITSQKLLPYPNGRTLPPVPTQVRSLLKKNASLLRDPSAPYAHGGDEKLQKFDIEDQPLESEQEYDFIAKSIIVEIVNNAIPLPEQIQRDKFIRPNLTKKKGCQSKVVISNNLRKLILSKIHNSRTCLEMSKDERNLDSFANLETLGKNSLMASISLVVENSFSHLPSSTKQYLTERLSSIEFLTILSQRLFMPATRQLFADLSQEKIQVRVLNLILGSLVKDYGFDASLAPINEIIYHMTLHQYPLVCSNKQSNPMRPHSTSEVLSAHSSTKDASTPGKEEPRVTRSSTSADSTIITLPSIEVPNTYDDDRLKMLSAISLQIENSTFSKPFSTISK
Assay: PBM E-score (8-mer binding enrichment) (E-score (-0.5 to 0.5)); higher = stronger / more preferred TF binding
Conditions: protein concentration: 200 nM; construct: GST-full length
Outline: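 Yeast transcription factors carrying a GST tag, as full-length proteins or DNA-binding domains, were produced by PURExpress in vitro transcription/translation. About 100-200 nM protein was applied to universal all-10-mer Agilent arrays, double-stranded by primer extension on fresh or once-stripped slides. Bound protein was detected with fluorescent anti-GST, and scans were normalised with masliner. The Universal PBM Analysis Suite gave each ungapped eight-base word, pooled with its reverse complement, an E-score, a modified Wilcoxon-Mann-Whitney statistic.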

In order of falling “PBM E-score” value:
1. AGTCATCG  0.492
2. AGTCATCC  0.49
3. AGTCATTA  0.487
4. AGTCATCA  0.485
5. AGTCATTC  0.482
6. AGTCATTG  0.475
7. ATGACTTC  0.469
8. CTTGACTC  0.463
9. CTGACTCC  0.46
10. GTTGACTA  0.457
11. ACTCATCC  0.455
12. AGTCAGGC  0.449
13. ATTGACTC  0.445
14. GACTCCTA  0.443
15. AGTCAGGG  0.439
16. ATGACTTG  0.435
17. CTTGACTA  0.435
18. ATTGACTA  0.428
19. CAGTCACC  0.423
20. CAGTCACA  0.42
21. GACTCCTC  0.419
22. TGATTAAA  0.418
23. TACAGTCA  0.418
24. AGTCAGGA  0.417
25. CAGTCACG  0.413
26. ACTCATCA  0.412
27. CACAGTCA  0.411
28. TGATTACA  0.41
29. ACTCATCG  0.409
30. GACAGTCA  0.409
31. CAATAGTC  0.409
32. TGATTTAA  0.407
33. AGTCGCCC  0.403
34. ACTCATCT  0.401
35. AGTACTCA  0.393
36. CTGACTTC  0.392
37. AACAGTCA  0.384
38. AGTCGCTC  0.382
39. AAATAGTC  0.382
40. GGTACTCA  0.381
41. GAATAGTC  0.38
42. CTTACTCA  0.373
43. AGTCGCTA  0.371
44. AGTCGCAG  0.367
45. AGTCGCCG  0.36
46. AGTCGCCA  0.356
47. AGTCGCAC  0.353
48. CGTACTCA  0.335
49. ACTCAGGC  0.331
50. ATTACTCA  0.329
51. ACGACTTC  0.324
52. ACTAACAC  0.315
53. ACTCAGGG  0.311
54. AGTCGCTG  0.303
55. ACACAGTC  0.285
56. AGGATGAT  0.281
57. ATTGACTG  0.275
58. CAGTCAAG  0.267
59. AGTACTCG  0.261
60. CGATTAAA  0.249
61. AGCCATTG  0.247
62. CTCACAAA  0.232
63. GGTCATCA  0.228
64. AATGTGTA  0.222
65. TACAGTGA  0.211
66. AACAGTCG  0.209
67. ATTCATCG  0.205
68. GGATTAAA  0.205
69. AACAGTCT  0.204
70. CACAGTCG  0.203
71. AGGACTTC  0.201
72. AGATTTAA  0.2
73. CGATTTAA  0.188
74. ATTGACGA  0.188
75. TCAGCGAA  0.186
76. GCTCATCA  0.184
77. ACCCATCT  0.182
78. GGTGGCTA  0.181
79. CTAATTAG  0.175
80. AGTACTCC  0.171
81. CGCTCCCG  0.17
82. AAGACTTG  0.165
83. CTGTCACA  0.16
84. ACACATCG  0.158
85. ATTCAGAA  0.139
86. CACAGTCC  0.132
87. CTTACTCC  0.128
88. TACAGTAA  0.128
89. GTTGACGA  0.126
90. GAGGTAAA  0.122
91. ATTCATCC  0.119
92. ATTCCAGG  0.118
93. TCTCATCA  0.115
94. CTTGACAA  0.113
95. ATATACTC  0.103
96. CCGGACTA  0.103
97. CGATTACA  0.101
98. ACGTTATA  0.0989
99. GTGTTCAA  0.0916
100. AGCATTAA  0.0916
101. CCAGAATC  0.0913
102. AGTTTAGG  0.0907
103. GGATTACA  0.0898
104. AGCCATTC  0.0873
105. CACCGTTA  0.0864
106. CTTGACCA  0.0717
107. CTATGGAA  0.0704
108. ATTGGCTA  0.0683
109. AGGTGAAA  0.0659
110. ATGTGGAG  0.0652
111. CTCACTCC  0.0635
112. AAATAGTG  0.062
113. ATTGACAA  0.0616
114. GACAGTCC  0.0581
115. AGGACTTG  0.0575
116. ACTTAACG  0.0504
117. CAATAGTG  0.0438
118. GTTATCAA  0.041
119. AAGTTTCT  0.0369
120. ATTGACAC  0.0304
121. ATTCAGGG  0.0298
122. CAAACAGA  0.0255
123. AAATGAAG  0.0192
124. AAAGTCCA  0.0185
125. CTAGGTAC  0.0158
126. CTCTAGGA  0.0144
127. CTGGACAG  0.0136
128. AGCGCGGG  0.00652
129. CTGCTAGA  0.00564
130. CGTCATCA  -0.004
131. AACATTAA  -0.00496
132. GTTGACAA  -0.00857
133. CACCGCAA  -0.0119
134. GGTCATTA  -0.0121
135. GACCTTTA  -0.0143
136. AGATTCGC  -0.0217
137. ACTGCGGA  -0.0234
138. ATTGGTTG  -0.0268
139. CGTCGCAG  -0.031
140. AAATAGTT  -0.0372
141. CGTCAGGA  -0.0376
142. GGTACTTA  -0.0396
143. GAATAGCC  -0.0409
144. GAATAGTA  -0.0424
145. AACTTTGG  -0.0438
146. ACGGATAA  -0.0519
147. AGTGAGAG  -0.0545
148. ACGGAGCG  -0.0547
149. AACCAGTA  -0.0555
150. AGTTCCAC  -0.0556
151. CGTCATTC  -0.0565
152. CGTCATTA  -0.0609
153. ACGCATCT  -0.0617
154. GCTCATCC  -0.0652
155. CCAACAAA  -0.069
156. ATGCACCC  -0.0692
157. AGGAGCTC  -0.0695
158. CACTCCTA  -0.0701
159. AGCGATCA  -0.0759
160. CCGACTTC  -0.0761
161. GATTGGCC  -0.0787
162. CAATAGTA  -0.0839
163. CTCGATGC  -0.0842
164. CGTCGCTA  -0.0862
165. ACACTTTC  -0.0867
166. CGGTCACC  -0.0952
167. CGAGCAGA  -0.0955
168. CCTGGAAG  -0.1
169. CAGACTTC  -0.103
170. CCCTCTTA  -0.103
171. GACAGTTA  -0.103
172. AAGAGAGG  -0.104
173. ACAATCTC  -0.108
174. AATAGGAG  -0.113
175. GCGTAGAA  -0.12
176. AGGTAGGG  -0.121
177. CCCCTACC  -0.124
178. AGGCATCG  -0.125
179. GAATGCCA  -0.127
180. AAACGGGG  -0.128
181. CGTCATCC  -0.131
182. CGGTCACA  -0.132
183. GGACCTAC  -0.132
184. AACTCCTA  -0.137
185. GGTCAGGA  -0.138
186. CTGCTAAA  -0.141
187. CATCAGCA  -0.143
188. ATCGAGAT  -0.151
189. CAGAAGGA  -0.151
190. AGCAACTG  -0.155
191. CATAGGCC  -0.158
192. CGTCGCTC  -0.159
193. CTTGACCC  -0.164
194. AACTCCTC  -0.169
195. AGGCATTG  -0.171
196. CCGTCACC  -0.189
197. AACGTGGG  -0.189
198. CGTCAGGC  -0.19
199. GGTCGCTA  -0.197
200. CACTCCTC  -0.206
201. GCCTATCC  -0.207
202. CCTCATCG  -0.207
203. GCCAAGGC  -0.214
204. AGAACGTG  -0.217
205. CCGTCACA  -0.22
206. CTGACCCC  -0.221
207. AGGCCGCA  -0.226
208. AATGCCCT  -0.232
209. GGAGATCC  -0.237
210. CGCTGCTC  -0.243
211. ATGCAACC  -0.254
212. GGGAGACC  -0.259
213. GCCCCCAC  -0.265
214. CTTGACGC  -0.268
215. CAGGGGCC  -0.269
216. ACGGGCTA  -0.288
217. GGGCGCAC  -0.321
218. CCTCATCC  -0.323
219. GGAAGCCC  -0.374
